Experimental findings from PubChem BioAssay (NCI) are described below.

Among the test systems are HCT-15 colon; HT29 colon; SNB-75 CNS; SNB-19 CNS; U251 CNS; PC-3 prostate; SK-MEL-5 melanoma; UACC-62 melanoma; LOX IMVI melanoma; SK-MEL-28 melanoma; EKVX NSCLC; SN12C renal; TK-10 renal; ACHN renal; CAKI-1 renal; A498 renal; HL-60(TB) leukemia; CCRF-CEM leukemia; UO-31 renal.
Experiment in all cases: NCI-60 one-dose screen, 48 h (100 = growth as untreated, 0 = no growth, -100 = all killed)
Common to all, as to conditions: 10 µM unless noted

Several values for one entry are separate records, joined by “and”; a condition that tells them apart may be missing. Equal values may be shown once. Compounds without any hit were thinned out: in the full panel of roughly 83,000, 20% have a hit.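 Step 1: grow cells in 96-well plates. Step 2: add test compound at a single concentration. Step 3: incubate 48 h. Step 4: record percent growth.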 Unmarked numbers belong to inactive results. Activity calls are given as the source filed them. How the source made its calls: active means growth percent below 10; inactive means the rest.

With `CC[C@H](C)[C@H](NC(=O)c1cnccn1)C(=O)N(C)[C@H](C[C@@H](OC(C)=O)c1nc(C(=O)N[C@@H](Cc2ccccc2)C[C@H](C)C(=O)OC)cs1)C(C)C`, the growth is 6.99% (active) with HCT-15 colon; -5.79% (active) in the experiment on HT29 colon; 15% in the experiment on SNB-75 CNS; 31.9% with SNB-19 CNS; 10.3% with U251 CNS; 21.7% in the experiment on PC-3 prostate. The growth in the experiment on SK-MEL-5 melanoma is 0.869% (active); in the experiment on UACC-62 melanoma, 34.2%; in the experiment on LOX IMVI melanoma, 17.5%; in the experiment with SK-MEL-28 melanoma, 59.2%; with EKVX NSCLC, 43.9%; in the experiment on SN12C renal, 43.6%. For the same compound, the growth with TK-10 renal was 48.2%; with ACHN renal it was 45.3%; with CAKI-1 renal, 29.4%; in the experiment with A498 renal, -7.33% (active); in the experiment with HL-60(TB) leukemia, -43.7% (active); with CCRF-CEM leukemia it was 12%.

Regarding `O=[N+]([O-])c1cc(Br)c(O)c(Br)c1`, the growth in the experiment with HCT-15 colon was 100%; in the experiment on HT29 colon, 95.6%; with SNB-75 CNS it was 102%; in the experiment with SNB-19 CNS, 102%; with U251 CNS, 99.8%; in the experiment with PC-3 prostate it was 96.7%. Also, the growth is 98% with SK-MEL-5 melanoma; 105% with UACC-62 melanoma; 101% in the experiment on LOX IMVI melanoma; 120% in the experiment with SK-MEL-28 melanoma; 106% with SN12C renal; 87.5% in the experiment with UO-31 renal. The growth was 100% with TK-10 renal; 118% with ACHN renal; 108% in the experiment with CAKI-1 renal; 119% in the experiment on HL-60(TB) leukemia; 100% in the experiment with CCRF-CEM leukemia.

For `CC[PH+](CC)CC.O=COC1OC([S-])C(OC=O)C(OC=O)C1OC=O.[Au+]` (stereo not given), the growth was -74.9% (active) in the experiment with HCT-15 colon; -54% (active) with HT29 colon; -24.2% (active) in the experiment with SNB-75 CNS; -99.1% (active) with SNB-19 CNS; -99.5% (active) with U251 CNS; -7.17% (active) with PC-3 prostate. For the same compound, the growth in the experiment on SK-MEL-5 melanoma was -96.7% (active); with UACC-62 melanoma, -99% (active); in the experiment on LOX IMVI melanoma, -89.4% (active); in the experiment with SK-MEL-28 melanoma, -92.1% (active); with EKVX NSCLC it was -41.2% (active); in the experiment on UO-31 renal, -91.2% (active). Moreover, the growth in the experiment on TK-10 renal is -97.7% (active); in the experiment on ACHN renal it was -99.7% (active); in the experiment with CAKI-1 renal, -92.8% (active); in the experiment on A498 renal, -82.2% (active); in the experiment on HL-60(TB) leukemia, -33.3% (active); with CCRF-CEM leukemia, -11.4% (active).

As for `O=C(NC(Cl)=C(Cl)Cl)P(=O)(c1ccccc1)c1ccccc1`, the growth in the experiment with HCT-15 colon was 105%; with HT29 colon, 112%; with SNB-75 CNS it was 92.3%; with SNB-19 CNS it was 96.1%; in the experiment with U251 CNS it was 95.5%; in the experiment with PC-3 prostate, 103%. Further, the growth was 98.5% with SK-MEL-5 melanoma; 102% in the experiment on UACC-62 melanoma; 101% in the experiment on LOX IMVI melanoma; 99.6% with SK-MEL-28 melanoma; 107% in the experiment on SN12C renal; 95.8% in the experiment with UO-31 renal. The growth is 118% with TK-10 renal; 85.7% in the experiment on CAKI-1 renal; 102% in the experiment with A498 renal; 110% in the experiment on HL-60(TB) leukemia; 98.6% in the experiment on CCRF-CEM leukemia.

With `Nc1ccc(S(=O)(=O)F)cc1`, the growth in the experiment with HCT-15 colon is 107%; in the experiment on HT29 colon, 103%; with SNB-75 CNS it was 99.5%; with SNB-19 CNS it was 105%; in the experiment on U251 CNS, 105%; with PC-3 prostate, 105%. The growth in the experiment on SK-MEL-5 melanoma is 106%; in the experiment with UACC-62 melanoma, 105%; with LOX IMVI melanoma it was 99.4%; in the experiment with SK-MEL-28 melanoma, 114%; in the experiment on EKVX NSCLC it was 112%; in the experiment on SN12C renal, 105%. In addition, the growth was 92.7% in the experiment on TK-10 renal; 109% in the experiment on ACHN renal; 101% with CAKI-1 renal; 94.8% with A498 renal; 91.9% with HL-60(TB) leukemia.

Take `COC12CC3C4=CCOC5CC(=O)N6c7ccccc7C1(CCN2C4)C6C53` (stereo not given): the growth is 103% with HCT-15 colon; 100% in the experiment on HT29 colon; 70.1% in the experiment with SNB-75 CNS; 116% with SNB-19 CNS; 93.2% with U251 CNS; 105% in the experiment with PC-3 prostate. Further, the growth was 110% in the experiment with SK-MEL-5 melanoma; 104% in the experiment on UACC-62 melanoma; 96.9% with LOX IMVI melanoma; 109% in the experiment on SK-MEL-28 melanoma; 117% with EKVX NSCLC; 119% in the experiment on SN12C renal. Moreover, the growth in the experiment on UO-31 renal is 92.7%; with TK-10 renal, 100%; in the experiment on ACHN renal it was 113%; with CAKI-1 renal, 102%; in the experiment on A498 renal it was 94.6%; in the experiment with CCRF-CEM leukemia, 99.7%.

On to `O=C1CCCCC1CN1CCCCC1` (stereo not given), for which the growth with HCT-15 colon was 99.9%; in the experiment on HT29 colon it was 85.3%; in the experiment on SNB-75 CNS it was 109%; in the experiment with SNB-19 CNS, 108%; in the experiment on U251 CNS, 100%; in the experiment on PC-3 prostate it was 97.8%. The growth is 104% in the experiment on SK-MEL-5 melanoma; 99.4% in the experiment on UACC-62 melanoma; 95.4% in the experiment with LOX IMVI melanoma; 106% with SK-MEL-28 melanoma; 104% with EKVX NSCLC; 99.9% with SN12C renal. The growth with TK-10 renal was 90.4%; in the experiment on ACHN renal, 102%; with CAKI-1 renal it was 102%; in the experiment with A498 renal it was 96.6%; in the experiment with HL-60(TB) leukemia it was 93.4%; with CCRF-CEM leukemia it was 98.7%.

On to `O=C(O)c1ccc(=O)[nH]c1`, for which the growth in the experiment with HCT-15 colon was 97.5% and 103%; in the experiment on HT29 colon it was 109% and 97.7%; with SNB-75 CNS, 101% and 91.6%; in the experiment on SNB-19 CNS, 94.4% and 102%; in the experiment with U251 CNS it was 97.5% and 91%; in the experiment on PC-3 prostate, 103% and 90.1%. Also, the growth in the experiment with SK-MEL-5 melanoma is 101% and 100%; in the experiment on UACC-62 melanoma it was 88.7% and 98.6%; with LOX IMVI melanoma, 103% and 93.4%; in the experiment with SK-MEL-28 melanoma it was 106% and 110%; in the experiment with EKVX NSCLC, 111% and 98.7%; with SN12C renal, 88.4% and 95.5%. Also, the growth in the experiment with UO-31 renal is 92.2% and 88%; in the experiment with TK-10 renal, 94.8% and 97.5%; in the experiment with CAKI-1 renal, 98.3%; with HL-60(TB) leukemia, 109% and 102%; in the experiment on CCRF-CEM leukemia it was 106% and 95.4%.
